Laboratory results published in PubChem BioAssay AID1063 (University of Pittsburgh Molecular Library Screening Center, 2008).
Screen size: about 200,000 compounds; about 18,000 (9%) were called active. The entries come from a sample that favours actives as a whole. Values without a mark were called inactive. Cut-off read from the data, not from the text of the source: active = inhibition above about 50%; inactive = the rest.

Assay: antileishmanial activity against promastigotes – primary screen (AID 1063);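 note: promastigotes grown with compound for 44 hours at 28 °C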
Conditions: Leishmania major promastigotes, resazurin fluorescence viability; at 10 µM; stronger effect = higher value

Row | Compound | inhibition
1 | O=C(CCc1ccc(S(=O)(=O)NC2CCCCC2)cc1)NCc1ccccc1 | 43.9%
2 | Cc1ccc(NC(=O)NNC(=O)c2sccc2-n2cccc2)cc1 | -8.12%
3 | O=S(=O)(c1cccc(C(F)(F)F)c1)N1CCN(c2cnccn2)CC1 | -1.36%
4 | CCn1c(CNC(=O)c2ccco2)nnc1SCC(=O)Nc1cccc(F)c1 | -1.95%
5 | Cc1cccc2cc(CN(Cc3cccs3)C(=S)NCc3ccco3)c(=O)[nH]c12 | 46%
6 | O=C(CSc1ccc(-c2ccc(F)cc2)nn1)Nc1ccc2c(c1)OCCO2 | -7%
7 | Cn1c(C(=O)NCCCN2CCN(c3cccc(Cl)c3)CC2)cc2c(=O)n(C)c3ccccc3c21 | 62.5% (active)
8 | OCCC1CN(Cc2ccccc2-c2ccco2)CCN1Cc1ccsc1 (configuration not stated) | 9.42%
9 | OCC(O)CN(c1ccccc1)c1ccccc1 (configuration not stated) | -1.63%
10 | CCN(C(=O)COC(=O)/C=C/c1nc2ccccc2s1)C1CCS(=O)(=O)C1 (configuration not stated) | -2.12%
11 | Cc1nc(-c2ccccc2)sc1C(=O)/C=C/N(C)C | -7.03%
12 | Cc1ccc(-c2cc(C(=O)N3CCc4ccccc4C3)no2)cc1 | -3.45%
13 | Cc1ccc(C(C)(C)C)c(OCCCCN2CCCC2)c1 | 87.1% (active)
14 | COc1cccc(NC(=O)c2ccc3c(SCC(=O)O)c4c(nc3c2)CCCC4)c1 | 7.5%
15 | CCCCC(O)(CCCC)C(=O)NN(C(=O)CCl)c1ccccc1 | 54.5% (active)
16 | O=C(Nc1ccc2nc3n(c(=O)c2c1)CCCCC3)c1ccccc1Cl | 0.22%
17 | Cc1cccc(-n2c(N)cc(=O)nc2SC(C)C(=O)NC2CCCCC2)c1 (configuration not stated) | 55.9% (active)
18 | C=CCn1c(SCn2nnc3ccccc3c2=O)nnc1-c1ccc(Cl)cc1 | 1.86%
19 | COc1ccc(/C=C/C(=O)NC(=S)NN2CCCCC2c2cccnc2)cc1 (configuration not stated) | 69.9% (active)
20 | CCCCNC(=O)c1ccc(-n2c(=S)[nH]c3ccccc3c2=O)cc1 | 2.08%
21 | O=C(c1cn(-c2ccccc2)nc1-c1cc2ccccc2oc1=O)N1CCOCC1 | -2.51%

Row | Compound | inhibition
22 | Cc1ccc(S(=O)(=O)c2ccc(Oc3ccccc3)cc2)cc1 | -3.38%
23 | COc1ccc(C=Nc2cccc3ncccc23)cc1 | -0.39%
24 | CC(=O)c1ccccc1NC(=O)CC1(CC(=O)O)CCCCC1 | 3.25%
25 | Cc1c(Br)c([N+](=O)[O-])nn1CC(=O)N1CCN(Cc2ccccc2)CC1 | 0.53%
26 | CCOC(=O)C1(Cc2ccccc2C(F)(F)F)CCN(C(=O)c2cc(C)n(C)n2)CC1 | 5.02%
27 | O=C(COC(=O)c1c2c(nc3ccccc13)CCCC2)c1ccc(Br)s1 | 96.8% (active)
28 | O=C(CSc1nnc(-c2ccncc2)n1-c1ccc(Cl)cc1)Nc1ccc(C(=O)O)cc1 | -7.6%
29 | c1csc(-c2nnc(COc3ccc4c(c3)OCO4)o2)c1 | 5.84%
30 | COC(=O)CC1=NN(c2ccccc2)C(=O)C1 | -3.08%
31 | N#Cc1c(N)nc2c3c(sc(=N)c2c1N)NC(=O)CC3c1ccccc1Cl (configuration not stated) | 75.7% (active)
32 | O=C(NCCN1CCOCC1)c1c(F)c(F)c(F)c(F)c1F | -4.01%
33 | CC1(c2cccc([N+](=O)[O-])c2)CC(C)(C)N(C(=O)c2ccccc2)c2ccccc21 (configuration not stated) | 22.4%
34 | FC(F)(F)c1cccc(NC(=S)Nc2cccc(Cl)c2)c1 | 75.6% (active)
35 | N/C(=N\OC(=O)CCC1CCCCC1)c1ccccn1 | -4.7%
36 | CCOC(=O)N1CCN(C(c2cccnc2)c2ccc3cccnc3c2O)CC1 (configuration not stated) | 100% (active)
37 | O=C(NC1CC1)C1CCCN(C(=O)NC2CCCCC2)C1 (configuration not stated) | 1.82%
38 | O=C(NCC(O)c1ccc([N+](=O)[O-])cc1)C1CCCCC1 (configuration not stated) | -8.78%
39 | Cc1ccnc(NS(=O)(=O)c2ccc(NC(=O)c3ccc(S(=O)(=O)N(C)C)cc3)cc2)n1 | -6.03%
40 | COc1ccc(NC(=S)SC)cc1OC | 80.4% (active)
41 | NC(N)=N/N=C/c1ccc(Cl)c([N+](=O)[O-])c1 | 100% (active)
42 | CCOc1ccc(C(=O)Nc2cccc(-c3ccc4nncn4n3)c2)cc1 | -2.57%

Row | Compound | inhibition
43 | COc1ccc(CCNC2=C(Cl)C(=O)N(Cc3ccccc3)C2=O)cc1OC | 8.4%
44 | COc1ccc(-c2nn3c(-c4ccccc4)nnc3s2)cc1OC | 3.79%
45 | Cc1cccc(OCC(=O)Nc2ccccc2F)c1 | 8.74%
46 | CNCC(O)CN1CCN(c2ccccc2OC)CC1 (configuration not stated) | -6.68%
47 | COc1ccc(C(=O)Nc2sc(C)c(C)c2CN2CCOCC2)cc1 | -3.61%
48 | O=C(O)/C=C/c1ccc(OCCCF)cc1 | -5.86%
49 | CC1=NNC(=O)C1CCC(=O)N/N=C\c1cccc(Cl)c1 (configuration not stated) | 0.75%
50 | O=C(c1cccs1)N1CCCC(c2nc(-c3ccc(F)cc3)no2)C1 (configuration not stated) | -8.27%
51 | COc1cc(C(=O)N2CCN(C/C=C/c3ccccc3)CC2)cc(OC)c1C | 54.7% (active)
52 | CCCCC(CC)CNC(=O)C(=O)C1C(=O)Nc2ccccc21 (configuration not stated) | -2.85%
53 | Cc1cc(=O)n2[nH]c(-c3sccc3-n3c(C)ccc3C)cc2n1 | -1.8%
54 | CC(Sc1nc2cc(Cl)ccc2s1)C(=O)Nc1ccc2c(c1)OCO2 (configuration not stated) | 3.45%
55 | CCN(CC)C(=O)CS(=O)CC(=O)Nc1cc(OCCOC)c(Cl)cc1Cl (configuration not stated) | 1.34%
56 | CCC(C)(C)NC(=O)CN(C(=O)CCC(=O)Nc1cc(C)ccn1)c1ccc2c(c1)OCCO2 | -0.92%
57 | Cc1ccnc(NC(=O)CCCOc2ccccc2)c1 | -3.55%
58 | Cc1ccc(CSc2nc3[nH]ncc3c(=O)[nH]2)cc1 | -3.25%
59 | CCOC(=O)C1=C(c2ccc(OC)cc2)C(=O)c2ccccc2C1=O | 101% (active)
60 | Cc1ccc(CN2CCN(Cc3cccc(C)n3)CC2CCO)cc1 (configuration not stated) | -2.02%
61 | Cc1ccc(S(=O)(=O)c2c(N)n(C)c3nc4ccccc4nc23)cc1 | 99.1% (active)
62 | Cc1ccc(Nc2c(F)c(F)c(F)c(F)c2C(=O)O)c(C)c1 | -6.66%
